According to the supplement of paper PMC3545927:
Some of the results follow. No count for the full screen is at hand.

Target: furin, P09958
Assay: furin cleavage Z-score vs untreated control; higher = more cleavage, active = 3.5 or more, inactive = 1 or less, 8 variable residues between constant flanks
Method in brief: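 Purified furin digested bead-held 8-mer peptide–cDNA fusions at 1:10 enzyme:substrate in 0.01 ml of 50 mM HEPES pH 7.5 with CaCl2 and NaCl for 7.5, 15 or 30 min. The cleavage Z-score compares sequencing counts of released DNA with furin-free reactions on a log scale, with lowess adjustment and median absolute deviation scaling.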

furin, P09958, sequence (P09958 whole entry): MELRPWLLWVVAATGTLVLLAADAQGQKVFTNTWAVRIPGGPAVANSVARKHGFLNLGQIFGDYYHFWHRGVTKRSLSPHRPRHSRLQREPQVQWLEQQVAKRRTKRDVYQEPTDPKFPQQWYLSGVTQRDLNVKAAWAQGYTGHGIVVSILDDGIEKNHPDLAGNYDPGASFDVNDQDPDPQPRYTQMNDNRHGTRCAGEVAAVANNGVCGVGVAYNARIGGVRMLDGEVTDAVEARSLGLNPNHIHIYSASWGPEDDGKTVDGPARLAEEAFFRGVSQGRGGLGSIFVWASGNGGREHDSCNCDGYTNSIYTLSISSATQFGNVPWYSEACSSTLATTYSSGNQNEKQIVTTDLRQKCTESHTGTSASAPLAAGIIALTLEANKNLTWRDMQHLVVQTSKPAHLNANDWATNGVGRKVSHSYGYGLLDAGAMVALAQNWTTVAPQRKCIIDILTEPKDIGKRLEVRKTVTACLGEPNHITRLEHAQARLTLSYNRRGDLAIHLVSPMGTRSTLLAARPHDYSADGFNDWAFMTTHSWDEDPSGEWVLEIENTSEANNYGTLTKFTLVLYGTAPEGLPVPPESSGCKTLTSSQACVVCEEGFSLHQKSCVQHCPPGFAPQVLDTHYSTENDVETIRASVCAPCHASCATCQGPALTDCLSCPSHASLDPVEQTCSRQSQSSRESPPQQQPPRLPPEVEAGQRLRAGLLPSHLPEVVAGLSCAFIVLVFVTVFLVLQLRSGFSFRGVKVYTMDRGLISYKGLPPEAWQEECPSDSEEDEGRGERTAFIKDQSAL

Sequence	furin cleavage Z-score (7.5 min)	furin cleavage Z-score (15 min)	furin cleavage Z-score (30 min)
CALTHIDAHFAGNASASA [HC943]	-1.16 (inactive)	-1.18 (inactive)	-0.971 (inactive)
CAGLPVSARRAGNASASA [HC660]	-1.44 (inactive)	-0.486 (inactive)	-0.384 (inactive)
CARKTRSHTAAGNASASA [FS-3225]	4.24 (active)	5.12 (active)	4.27 (active)
CARKTRSARRAGNASASA [FS-2040]	7.75 (active)	10.4 (active)	8.66 (active)
CARATRARRAAGNASASA [FS-82]	10.6 (active)	10.6 (active)	7.6 (active)
CAGWKRARRAAGNASASA [FS-246]	10.7 (active)	11 (active)	9.68 (active)
CALLGCIITSAGNASASA [HC680]	-0.345 (inactive)	-1.06 (inactive)	-1.24 (inactive)
CANREVPCHRAGNASASA [HC2441]	1.82	-0.276 (inactive)	0.432 (inactive)
CAEVVTSTNVAGNASASA [HC2241]	0.759 (inactive)	0.285 (inactive)	0.157 (inactive)
CAITGHVKNGAGNASASA [HC1178]	-0.0306 (inactive)	-2.29 (inactive)	-0.221 (inactive)
CAGIQYLAGLAGNASASA [HC1046]	0.778 (inactive)	0.268 (inactive)	0.333 (inactive)
CARKKKVWDYAGNASASA [FS-2424]	0.95 (inactive)	-1.66 (inactive)	-0.314 (inactive)
CARRKKEVRKAGNASASA [FS-2449]	-0.452 (inactive)	-0.724 (inactive)	1.33
CARRHEKKRKAGNASASA [FS-1653]	-1.27 (inactive)	-0.15 (inactive)	-1.21 (inactive)
CARKTRSTHTAGNASASA [FS-3226]	10.5 (active)	11.5 (active)	7.23 (active)
CARRHRATRKAGNASASA [FS-1266]	7.21 (active)	8.97 (active)	6.15 (active)
CARFFRYLHTAGNASASA [FS-2920]	-0.737 (inactive)	-1.73 (inactive)	0.025 (inactive)
CARRHRARRAAGNASASA [FS-1265]	12.1 (active)	11 (active)	9.18 (active)
CARFDRIAHTAGNASASA [FS-2552]	0.362 (inactive)	-0.331 (inactive)	0.407 (inactive)
CARKTRARRAAGNASASA [FS-489]	11.1 (active)	11.3 (active)	9.01 (active)
CAFCALARKMAGNASASA [HC621]	0.374 (inactive)	0.367 (inactive)	0.832 (inactive)
CAQDVVCCSMAGNASASA [HC2122]	-0.38 (inactive)	-0.828 (inactive)	-1.79 (inactive)
CALLFNILGGAGNASASA [HC1064]	-0.771 (inactive)	-1.63 (inactive)	-1.52 (inactive)
CAERKRECQLAGNASASA [FS-1670]	0.036 (inactive)	1.4	-0.462 (inactive)

Sequence	furin cleavage Z-score (7.5 min)	furin cleavage Z-score (15 min)	furin cleavage Z-score (30 min)
CATAHRIKRAAGNASASA [FS-383]	9.97 (active)	8.71 (active)	6.96 (active)
CAERKRIKRAAGNASASA [FS-650]	9.45 (active)	8.85 (active)	7.6 (active)
CARPRRFMDLAGNASASA [FS-3163]	0.819 (inactive)	0.127 (inactive)	1.71
CARSGRGPFGAGNASASA [FS-1925]	-0.792 (inactive)	-2.29 (inactive)	-0.384 (inactive)
CAHERRMKRFAGNASASA [FS-791]	10 (active)	11.5 (active)	9.74 (active)
CARPRRAKRFAGNASASA [FS-1069]	9.54 (active)	11 (active)	9.13 (active)
CARPARLHRFAGNASASA [FS-1065]	-0.918 (inactive)	0.964 (inactive)	0.792 (inactive)
CADLGRAKRFAGNASASA [FS-225]	6.94 (active)	8.17 (active)	9.16 (active)
CARSGRAKRFAGNASASA [FS-1271]	10.1 (active)	10.5 (active)	11.1 (active)
CARSGRHVVFAGNASASA [FS-3079]	-0.951 (inactive)	0.442 (inactive)	1.42
CAKFPGGGQIAGNASASA [HC172]	-2.08 (inactive)	0.112 (inactive)	-2.19 (inactive)
CAELTTPCSGAGNASASA [HC1965]	-0.879 (inactive)	-0.537 (inactive)	-1 (inactive)
CAENLETTMRAGNASASA [HC760]	0.652 (inactive)	0.35 (inactive)	0.0456 (inactive)
CADPERRKRFAGNASASA [FS-985]	4.94 (active)	7 (active)	7.37 (active)
CATHFFSVLIAGNASASA [HC1584]	-0.934 (inactive)	-0.739 (inactive)	-0.913 (inactive)
CAVVCCSMSNAGNASASA [HC2101]	0.58 (inactive)	0.0609 (inactive)	0.764 (inactive)
CARLARALSPAGNASASA [FS-1735]	5.51 (active)	6.45 (active)	6.16 (active)
CARPARVALPAGNASASA [FS-2053]	-1.54 (inactive)	-0.594 (inactive)	1.32
CAWAGWLLSPAGNASASA [HC207]	-0.479 (inactive)	0.659 (inactive)	1.76
CARPARALHPAGNASASA [FS-2734]	1.19	3.17	4.44 (active)
CARLRRSSSPAGNASASA [FS-2353]	9.29 (active)	8.89 (active)	6.99 (active)
CARLARSFDCAGNASASA [FS-2568]	1.56	2.61	3.82 (active)
CARPARGAGPAGNASASA [FS-3015]	0.195 (inactive)	-1.12 (inactive)	-0.256 (inactive)
CARLARGSPPAGNASASA [HC1255]	0.846 (inactive)	0.514 (inactive)	0.935 (inactive)
